# Source: PubChem BioAssay AID588358 (NMMLSC, 2011)
# Among all 310,000 compounds or so, about 1,500 (0.48%) were called active. This is one part of a sample in which actives are shown more often than they occur. A number with no mark means an inactive call.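 How the source made its calls: active means binding more than 3 SD below its plate's average and above zero; inconclusive means below that plate limit but binding exactly zero; inactive means the rest.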
# Target: Desmoglein-3 (Homo sapiens) (UniProt P32926)
# Sequence (P32926 whole entry, looked up, the tested form may be a part): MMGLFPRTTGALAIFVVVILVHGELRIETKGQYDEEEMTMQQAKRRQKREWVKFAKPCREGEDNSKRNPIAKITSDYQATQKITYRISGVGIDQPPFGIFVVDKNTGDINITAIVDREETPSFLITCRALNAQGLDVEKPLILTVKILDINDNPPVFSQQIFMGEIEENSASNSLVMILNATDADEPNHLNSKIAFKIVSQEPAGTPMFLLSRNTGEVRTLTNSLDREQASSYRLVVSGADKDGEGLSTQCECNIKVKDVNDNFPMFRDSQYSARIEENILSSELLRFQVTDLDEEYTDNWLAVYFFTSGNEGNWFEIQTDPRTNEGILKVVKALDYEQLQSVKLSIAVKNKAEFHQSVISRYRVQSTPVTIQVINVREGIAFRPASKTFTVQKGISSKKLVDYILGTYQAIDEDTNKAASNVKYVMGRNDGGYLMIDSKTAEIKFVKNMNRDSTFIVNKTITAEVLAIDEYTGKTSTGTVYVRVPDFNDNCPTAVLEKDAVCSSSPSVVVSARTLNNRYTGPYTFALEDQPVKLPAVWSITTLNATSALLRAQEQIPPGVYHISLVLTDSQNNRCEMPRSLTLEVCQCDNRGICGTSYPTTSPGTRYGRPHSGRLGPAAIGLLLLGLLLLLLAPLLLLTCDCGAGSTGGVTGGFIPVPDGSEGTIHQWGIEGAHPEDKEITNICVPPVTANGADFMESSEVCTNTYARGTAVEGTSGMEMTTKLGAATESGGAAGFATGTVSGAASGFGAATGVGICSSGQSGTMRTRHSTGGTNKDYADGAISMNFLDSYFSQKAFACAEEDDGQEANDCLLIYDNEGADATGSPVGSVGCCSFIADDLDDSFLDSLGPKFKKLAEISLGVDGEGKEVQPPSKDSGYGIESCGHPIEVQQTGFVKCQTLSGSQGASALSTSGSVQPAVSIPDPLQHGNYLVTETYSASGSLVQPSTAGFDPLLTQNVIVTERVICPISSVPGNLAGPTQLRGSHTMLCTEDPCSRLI
# Test: inhibitors of pemphigus antibody binding to DSG3, primary screen, biochemical, bead-based, flow cytometry, scFv-GFP (AID 588358);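 further: hits lower antibody fragment binding to DSG3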
# Settings: DSG3-coupled beads, scFv-anti-DSG3-GFP binding, at 10 µM, hits give low values
row,Compound,binding (percent of control)
1,c1cc2c(cc1CCNC1CCCCCC1)OCO2,97.2%
2,c1ccc(CCNC2CCCCCC2)cc1,68.9% (active)
3,CN1CCC[C@@H]1CCO[C@](C)(c1ccccc1)c1ccc(Cl)cc1,102%
4,Cc1ncoc1C(=O)NCC1=C(c2cccc3ccccc23)C[C@@H]2CC[C@H]1N2Cc1ccco1,108%
5,OC(CNC1CCCCC1)c1ccccc1 (stereo not given),107%
